The values that follow come from ChEMBL document CHEMBL3433997, “St. Jude Leishmania screening dataset” (2016).

Common to all, as to assay type: functional
Experiment [1] addresses Solute carrier family 2, facilitated glucose transporter member 1 (Homo sapiens) (UniProt P11166). The experiment in a line: ST_JUDE_LEISH: Cytotoxicity at 2uM final concentration against transgenic Leishmania Mexicana promastigotes LmGLUT1 that are glucose transport deficient and complemented with the human glucose transporter GLUT1. Activity is measured by DNA content using SYBR green in vitro.

The target in experiment [2] is Hexose transporter 1 (Plasmodium falciparum) (UniProt O97467). Put plainly: ST_JUDE_LEISH: Cytotoxicity at 2uM final concentration against transgenic Leishmania Mexicana promastigotes LmPfHT that are glucose transport deficient and complemented with the Plasmodium falciparum hexose transporter. Activity is measured by DNA content using SYBR green in vitro.
For experiment [3], the target named is Glucose transporter (Leishmania mexicana) (UniProt O61059). Put plainly: ST_JUDE_LEISH: Cytotoxicity at 2uM final concentration against transgenic Leishmania Mexicana promastigotes LmGT2 that are glucose transport deficient and complemented with the L. Mexicana glucose transporter 2. Activity is measured by DNA content using SYBR green in vitro.

Sequence of Solute carrier family 2, facilitated glucose transporter member 1 (Homo sapiens) (P11166 whole entry): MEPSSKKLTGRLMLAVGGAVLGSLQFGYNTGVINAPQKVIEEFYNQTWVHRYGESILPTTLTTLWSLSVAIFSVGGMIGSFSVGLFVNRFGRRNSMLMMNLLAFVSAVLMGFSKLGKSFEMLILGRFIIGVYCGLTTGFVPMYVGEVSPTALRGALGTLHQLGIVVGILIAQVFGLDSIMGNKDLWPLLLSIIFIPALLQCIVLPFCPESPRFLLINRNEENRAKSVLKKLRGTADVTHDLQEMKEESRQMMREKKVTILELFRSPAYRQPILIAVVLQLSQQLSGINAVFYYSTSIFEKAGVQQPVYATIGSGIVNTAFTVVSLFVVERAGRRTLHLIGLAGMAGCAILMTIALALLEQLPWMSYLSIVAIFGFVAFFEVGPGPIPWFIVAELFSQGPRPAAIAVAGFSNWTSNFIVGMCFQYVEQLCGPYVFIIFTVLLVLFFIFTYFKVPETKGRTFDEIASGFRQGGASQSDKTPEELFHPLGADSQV

As to `CCn1ccc2c(N3CCCCS3(=O)=O)cc(C(=O)N[C@@H](Cc3ccccc3)[C@H](O)CNC(C)(C)c3cccc(C(F)(F)F)c3)cc21`, the results for the inhibition in experiment [1], in experiment [2] and in experiment [3] were 0.44%, -1.1% and -1.56%, respectively.
As to `O=c1cc(-c2ccc3ccccc3c2)[nH]c2ccccc12`, the figures for the inhibition in experiment [1], in experiment [2] and in experiment [3] were 2.83%, 2.68% and 2.23%, respectively.
For `Cc1cccc(C(=O)Nc2ccnc(N(C)CCCN(C)Cc3cccc(O)c3)c2)c1` the same measures were -1.6%, 1.08% and -0.23%.
Turning to `COc1ccc2nc(Nc3nc4cnccc4[nH]3)sc2c1`, the inhibition – broadly, the change of the read-out against control, counted positive when it falls – in experiment [1] was 4.17%; in experiment [2], 4.93%; in experiment [3], 5.34%.
For the compound `CCOc1ccc(Cc2c(C)nc3nc(N)nc(N)c3c2C)cc1`, the figures for the inhibition in experiment [1], in experiment [2] and in experiment [3] were 29.1%, 41.5% and 26%, respectively.
On to `CNC(=O)/C=C/c1cc(NC(=O)Nc2cc(C)nc3c(F)cccc23)ccc1OC`, for which the inhibition in experiment [1] is 3.93%; in experiment [2] it was 2.38%; in experiment [3], 3.44%.
In the case of `CC(C)NCC(O)COc1ccc(Cc2ccc(OCC(O)CNC(C)C)cc2)cc1` (stereo unspecified), the values for the inhibition in experiment [1], in experiment [2] and in experiment [3] were -0.23%, 0.19% and -0.55%, respectively.
In the case of `Cc1cccc2nc(-c3ccc(-c4ccc(CNCc5ccc(S(C)(=O)=O)cc5)cc4)cc3)[nH]c12`, the inhibition in experiment [1] turned out to be 12%; in experiment [2], 10.9%; in experiment [3], 7.88%.
Take `CN1CCN(c2ccc(Nc3ncc(Cl)c(Nc4cccnc4C(N)=O)n3)cc2)CC1`: the inhibition in experiment [1] is 84.2%; in experiment [2], 87.3%; in experiment [3], 66.8%.
On to `Cc1cccc2nc(-c3cccc(-c4cccc(NC(=O)c5ccoc5)c4)c3)[nH]c12`, for which the inhibition in experiment [1] was found to be 5.99%; in experiment [2], 5.37%; in experiment [3] it was 0.26%.
As to `O=C1CCCN1CCCNCc1cccc(-c2cccc(-c3nc4cc(C(F)(F)F)ccc4[nH]3)c2)c1`, the inhibition came out at 4.47% in experiment [1], 3.94% in experiment [2] and 4.37% in experiment [3].
For `O=C(/C=C/c1ccc(Cl)c(Cl)c1)NCCCCCN1CCCN(C(=O)Nc2cc(Cl)nc(Cl)c2)CC1` the same measures were 5.11%, 6.64% and 5.94%.
For `CCCCCCCCCCS(=O)(=O)N[C@H](COCc1cccc(Oc2ccccc2)c1)COP(=O)(O)OC` the same measures were 0.47%, 0.77% and -1.2%.
In the case of `N#Cc1ccc(N2CCN(Cc3cccc(-c4cccc(-c5nc6cc(F)ccc6[nH]5)c4)c3)CC2)nc1`, the inhibition in experiment [1] came to 3.5%; in experiment [2], 5.99%; in experiment [3] it was 3.65%.
Consider `CN(C)c1ccc(CN2CCCC(CNC(=O)c3ccc(-c4cccc(C(F)(F)F)c4)s3)C2)cc1` (stereo unspecified), for which the inhibition in experiment [1] is 1.33%; in experiment [2], 1.64%; in experiment [3] it was -0.14%.
Turning to `CN(Cc1cc(C(F)(F)F)cc(C(F)(F)F)c1)C(=O)C(Cc1ccc(F)cc1)C1CCCNC1` (stereo unspecified), the inhibition in experiment [1] stood at 6.71%; in experiment [2], 4.23%; in experiment [3], 6.9%.
`O=C(Nc1ccc(OC2CCN(Cc3ccc(F)cc3)C2)c(Cl)c1)c1cccs1` (stereo unspecified): the values for the inhibition in experiment [1], in experiment [2] and in experiment [3] were 2.66%, 2.25% and 0.55%, respectively.
In the case of `CC(C)c1sc(N2CCN(C)CC2)nc1C(=O)NCCc1ccc(Cl)c(Cl)c1`, the inhibition in experiment [1] is 2.62%; in experiment [2], 2.93%; in experiment [3], 2.34%.
For `CCOC(=O)C1=C(C)N=c2sc(=Cc3cc(Cl)ccc3O)c(=O)n2C1c1ccc2c(c1)OCO2` (stereo unspecified), the inhibition in experiment [1] is 0.16%; in experiment [2], 0.7%; in experiment [3], 1.37%.
`O=[N+]([O-])c1ccc(Oc2ccccc2CNCC2CCN(CC3CCCCC3)CC2)cc1`: the inhibition in experiment [1] was found to be 13.6%; in experiment [2] it was 15.7%; in experiment [3], 7.15%.
For `Cc1ccc(-c2ccn(Cc3ccc(OCc4ccccc4)cc3)n2)cn1.Cc1ccc(-c2ccnn2Cc2ccc(OCc3ccccc3)cc2)cn1` the same measures were 0.13%, 0.76% and 0.25%.
As to `CC1CCN(C(=O)C(Cc2c[nH]c3ccccc23)NS(=O)(=O)c2ccc(Cl)cc2)CC1` (stereo unspecified), the inhibition in experiment [1] was 0.31%; in experiment [2] it was 1.31%; in experiment [3], -0.09%.
Regarding `CC(C)(C)c1ccc(CNC(=O)c2cc(CNC3CCC(N)CC3)ccc2O)cc1` (stereo unspecified), the inhibition in experiment [1] is 0.08%; in experiment [2], -1.35%; in experiment [3], 0.99%.
As for `NC1=NC2(CCCCC2)N(OCCCCCCc2ccccc2)C(N)=N1`, the inhibition was 2.09% in experiment [1], 1.39% in experiment [2] and 0.69% in experiment [3].
With `Nc1c2ccccc2nc2ccc(-c3ccccc3)cc12`, the inhibition in experiment [1] was 18.4%; in experiment [2], 14.6%; in experiment [3], 13.1%.
For `N#Cc1cccc(NC(=O)NC2CCN(CCCCCNC(=O)/C=C/c3ccc(Cl)c(Cl)c3)CC2)c1` the same measures were 4.68%, 5.86% and 8.54%.
The like results for `Oc1ccc(-c2ccccc2)cc1CNC1CCCCC1` were, in that order, 2.86%, 0.92% and 2.38%.
Take `CCN(CC)CCN(Cc1ccc(-c2ccc(C(F)(F)F)cc2)cc1)C(=O)Cn1c(CCc2cccc(F)c2F)nc(=O)c2cccnc21`: the inhibition in experiment [1] is 0.41%; in experiment [2], 2.07%; in experiment [3], 1.66%.
Take `O=C(COc1ccc(C(=O)c2ccccc2)cc1)Nc1nccs1`: the figures for the inhibition in experiment [1], in experiment [2] and in experiment [3] were 0.24%, 0.43% and -3.28%, respectively.
The like results for `COc1ccc2cc(-c3nc(-c4c(Cl)cccc4Cl)[nH]c3-c3ccnc(NCCCN4CCN(C)CC4)c3)ccc2c1` were, in that order, -1.11%, -1.01% and -5.14%.
`O=C(NCCNc1ccnc(NCc2ccc(F)cc2)n1)c1cc2ccccc2s1`: the inhibition was 4.76% in experiment [1], 4.26% in experiment [2] and -0.4% in experiment [3].
Regarding `O=S(=O)(Nc1cccc(F)c1CNCc1ccccn1)c1ccc(Cl)c(Cl)c1`, the inhibition in experiment [1] is -1.4%; in experiment [2], 0.71%; in experiment [3], -2.5%.
